Tgondii IFNg: T. gondii growth inhibition under IFN-gamma; Toxoplasma gondii growth in IFN-gamma-treated host cells; active compounds read low; activity change, negative = inhibition, % (concentration not given with the values); 69,000 tested, 3.8% active; AID 1259416; in the data active = activity change below about -70%, passing the limit was not always enough;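 also: host cells are HeLa cells infected with Toxoplasma gondii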
The depositor's hits bear a star; ! = repeats disagree. This is one part of a sample in which hits are shown more often than they occur.

SMILES | Tgondii IFNg
COc1cccc(C(=O)NCCc2csc(-c3cccc(C)c3)n2)c1 | 365.9
CN(Cc1ccc(CO)o1)Cc1cccc2ncccc12 | 1.2
C[C@@H]1CCCCO[C@@H](CN(C)C(=O)c2ccncc2)[C@H](C)CN([C@H](C)CO)C(=O)c2cc(NS(=O)(=O)c3cccs3)ccc2O1 | -19.7
CC(=O)N1CCC2(CC1)CC(NCc1ccc(C)s1)c1ccccc1O2 (centres undefined) | -5.3
CC(C)Oc1ccc(CNC(=O)CN2C(=O)CCc3cc(Br)ccc32)cc1 | -2.9
CCc1nc(CC)n(Cc2nc(-c3ccccn3)no2)n1 | 2.8
Cc1c(Cl)cccc1NC(=O)CN1CCC2(CC1)N=C(c1ccc(F)cc1)C(=O)N2 | 46.4
COCC(=O)N1Cc2nccn2CC(Cn2ncccc2=O)C1 (centres undefined) | 2.7
CN(Cc1cnccn1)c1ccc(-c2nc(-c3cccc(Cl)c3)no2)cn1 | 7.9
COC[C@H](NC(=O)c1cnc(C)s1)C(=O)N[C@@H](COC)C(=O)N[C@@H](Cc1ccccc1)C(=O)C1(C)CO1 (some centres undefined) | -77.0*
Cc1ccc(CCNC(=O)c2nc(N3CCOCC3)c3ccccc3n2)cc1 | -84.3*
CC(C)C(=O)NCCc1csc(C2CCN(C(=O)Nc3ccccc3F)CC2)n1 | -14.9
COc1ccc(-c2cc(-c3ccccc3)c(C)c(-c3ccccc3)n2)cc1 | -49.7
CCNC(=O)c1c2c(-c3ccccc3)ncnc2n2ccccc12 | -5.0
CC(C)Nc1ncc(CN2CCC(Cc3cccc(C(=O)O)c3)C2)cn1 (centres undefined) | 3.6
Cc1cc(C(=O)Nc2ccc(S(N)(=O)=O)cc2)no1 | -86.7*
COc1cc2c(cc1OC)C(Nc1ccc(I)cc1)=NC1(CCCC1)C2 | -98.3*
c1cnc(N2CC3(CCN(CC4CCOC4)CC3)c3ccccc32)nc1 (centres undefined) | -49.8
COc1ccccc1C(=O)NCC1CCN(C2CCCCCC2)C1 (centres undefined) | -4.9
O=C(Cn1ncc2c(N3CCOCC3)ncnc21)Nc1ccccc1Cl | 15.0
CCOc1ccc(Nc2nc(-c3nnc(-c4ccc(Cl)cc4)o3)nc3ccccc23)cc1 | 112.0
c1ccc(Oc2cccc3cccnc23)nc1 | 70.0
O=C(NCCSCc1ccco1)c1cnn(-c2ccccc2)c1C(F)(F)F | 7.6
Cc1ccc(F)cc1-n1c(-c2ccn[nH]2)n[nH]c1=O | 7.6
Cc1nc(C(C)N(C)Cc2nccn2C)c(C)s1 (centres undefined) | 2.4
SMILES | Tgondii IFNg
Cc1ccc(S(=O)(=O)Nc2c(Cl)c(Cl)nc(C#N)c2Cl)cc1 | -92.7*
Cc1nc2c(nc(SCc3nc(-c4ccccc4Cl)oc3C)n2C)c(=O)[nH]1 | 24.9
CC(C)=CCc1c2c(c3occ(-c4ccc(O)cc4)c(=O)c3c1O)C=CC(C)(C)O2 | -82.2*
CCC1CN(CCC(=O)N2CCN(Cc3nccn3C)CC2)Cc2cc(OC)ccc2O1 (centres undefined) | 8.9
O=C(Cn1c(=O)cc(-c2nc(C3CC3)no2)c2ccccc21)NCc1ccc(F)cc1 | 10.4
CCOC(=O)c1ccc(Nc2nnc(-n3nc(C)cc3C)c3ccccc23)cc1 | -84.5*
CN1CC2(CCCN(C(=O)c3cccc4nccnc34)C2)OC1=O (centres undefined) | 0.6
O=C(NCC1CCN(c2cc(-c3ccncc3)[nH]n2)CC1)c1cc2ccccc2[nH]1 | -78.5*
CCOC(=O)c1ccc2c(c1)N(Cc1nc(-c3cccc(C)c3)oc1C)C(=O)c1ccccc1S2 | -42.8
O=C(c1ccccc1)c1cc(C(=O)c2ccccc2)c(-c2ccccc2)nc1-c1ccccc1 | -89.3*
COCC(=O)N1CC[C@@H](OCC2CC2)[C@@H]1Cc1cnn(C)c1 | -3.3
CC(C)=CCc1c2c(c3occ(-c4ccc(O)c(O)c4)c(=O)c3c1O)C=CC(C)(C)O2 | -24.8
CN1CC2(CCN(C(=O)C3=Cc4ccccc4OC=C3)C2)OC1=O (centres undefined) | -24.5
CN(C)C(=O)c1ccc2ncnc(N3CCCCC3)c2c1 | -18.9
CN1CCN2CCN(C(=O)c3cccc(-c4ncc[nH]4)c3)CC2C1 (centres undefined) | 0.0
Cc1ccccc1CC(=O)N1CCC2(CC1)Nc1ccc(C)c(C)c1-n1cccc12 | 44.6
CC1=Nc2ccccc2N=C(NC(=O)CSc2nnnn2C)C1c1ccccc1 (centres undefined) | 183.6
CC(C)(C)c1ccc(NC(=S)NCCc2ccncc2)cc1 | -11.8
CCCc1ccc(S(=O)(=O)N2CCc3nc(-c4cccc(OC)c4)sc3C2)cc1 | 2.4
Cc1oc(C2CCN(C(=O)Nc3ccccc3F)CC2)nc1C(=O)N1CCCC1 | -7.8
CCCCCOc1ccc(C(O)C(CN2CCCC2)c2ccccc2)cc1 (centres undefined) | -91.2*
COCCNC(=O)N1CC2(CCN(Cc3ccco3)CC2)c2ccccc21 | -4.4
Cc1cccc(-n2cc(-c3ccnc(NC(C)Cc4ccncc4)n3)cn2)c1 (centres undefined) | -50.7
CN(Cc1ccccc1)C(=O)c1cc2cccnc2n(Cc2ccccc2)c1=O | 16.4
Clc1ccc(-c2nc(NC3CCN(Cc4ccccc4)CC3)c3ccccc3n2)cc1 | -65.2
SMILES | Tgondii IFNg
C=CCNC(=O)C1(Cc2cccc(-c3cncnc3)c2)CCN(C(=O)c2cnccn2)CC1 | -93.4*
CCc1nc(C)cc(-c2cccc3cccnc23)n1 | 0.8
C[C@@H]1CN([C@H](C)CO)C(=O)c2cc(C#Cc3ccccc3)cnc2O[C@@H]1CN(C)C(=O)c1ccccc1 | 17.0
COc1ccccc1OCCn1cc(C(=O)C(F)(F)F)c2ccccc21 | 15.0
COc1cc(C(=O)NCc2ccc(-c3nn(C)cc3-c3ccncc3)cc2)nc(OC)n1 | -101.6*
COC(=O)CCC1CCCCN1C(=O)c1cc2ccccc2[nH]c1=O (centres undefined) | 4.0
O=C(Nc1cc(C(F)(F)F)ccc1N1CCc2ccccc2C1)c1ccccc1F | 99.6
Cc1ccccc1CN1CCC2(COCc3cnc(NCc4ccco4)nc32)C1 (centres undefined) | -10.9
Cc1ccccc1-n1cc(-c2ccnc(NC3CCNCC3)n2)cn1 | -25.8
CCCCC1CCC(C(=O)Nc2cc(C)nn2-c2ncnc3c2cnn3-c2ccc(C)cc2C)CC1 (centres undefined) | 20.6
COc1ccc2[nH]c3c(c2c1)CCNC31C(=O)N(CC(C)C)c2ccccc21 (centres undefined) | 95.2
